Records with an inconclusive call do not appear. Activity calls are given as the source filed them. How the source made its calls: active means hit-call score of the fitted dose curve at least 0.9, where 1 is the maximum; inconclusive means response in the unintended direction; inactive means score below 0.9.
The compounds below were run against human AMP-activated Protein Kinase, alpha 1 (AMPKa1), PRKAA1 (gene 5562) (UniProt Q13131) (assay: NVS_ENZ_hAMPKa1: NovaScreen (NVS) Enzymatic Assay for human AMP-activated Protein Kinase, alpha 1 (AMPKa1) (AID 2283130)).
Method in brief: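 Compounds were screened in duplicate at 25 uM, and those reaching ~30% inhibition were titrated up to 50 uM. The enzyme was recombinant human AMPKα1, and kinase turnover was read by fluorescence/mobility shift 1 h post-dosing as loss of signal versus DMSO.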

Sequence of human AMP-activated Protein Kinase, alpha 1 (AMPKa1), PRKAA1 (gene 5562) (Q13131 whole entry, looked up): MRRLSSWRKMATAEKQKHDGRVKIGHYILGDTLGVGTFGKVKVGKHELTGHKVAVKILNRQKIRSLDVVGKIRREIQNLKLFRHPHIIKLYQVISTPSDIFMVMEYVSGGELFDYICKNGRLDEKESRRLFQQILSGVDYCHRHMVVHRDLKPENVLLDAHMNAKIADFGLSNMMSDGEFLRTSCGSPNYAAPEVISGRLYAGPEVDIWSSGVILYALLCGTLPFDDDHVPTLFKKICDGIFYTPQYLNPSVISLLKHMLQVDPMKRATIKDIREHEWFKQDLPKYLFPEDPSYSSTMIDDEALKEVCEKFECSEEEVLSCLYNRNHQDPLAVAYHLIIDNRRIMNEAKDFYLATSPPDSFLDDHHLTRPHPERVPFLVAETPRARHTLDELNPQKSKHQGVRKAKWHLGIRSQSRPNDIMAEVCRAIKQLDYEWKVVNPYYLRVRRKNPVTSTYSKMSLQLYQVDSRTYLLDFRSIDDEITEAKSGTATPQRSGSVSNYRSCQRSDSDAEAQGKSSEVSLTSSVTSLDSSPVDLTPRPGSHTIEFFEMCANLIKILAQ

Compound	outcome
O=C(O)c1cccc(Oc2ccccc2)c1	inactive
COc1ccc(OC(F)(F)F)cc1CN[C@H]1CCCN[C@H]1c1ccccc1	inactive
CN(C)C(=O)NC1(c2ccccc2)CCN(CCC[C@]2(c3ccc(Cl)c(Cl)c3)CCCN(C(=O)c3ccccc3)C2)CC1	inactive
CCc1c(C(=O)NN2CCCCC2)nn(-c2ccc(Cl)cc2Cl)c1-c1ccc(Br)cc1	inactive
CC1=C(/C=C/C(C)=C/C=C/C(C)=C/CO)C(C)(C)CCC1	inactive
c1ccc(C[n+]2cccc3ccccc32)cc1	inactive
CC1(C)NC(=O)NC1=O	inactive
C/C=C/C=C/C(=O)O	inactive
Cc1ccc(N)cc1O	inactive
O=C(O)CCCCC(=O)O	inactive

Each compound was assayed against human Caspase 10 (CASP10), CASP10 (gene 843) (UniProt Q92851) (assay: NVS_ENZ_hCASP10: NovaScreen (NVS) Enzymatic Assay for human Caspase 10 (CASP10) (AID 2283133)).
Method in brief: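 Fluorescence-intensity enzyme read-out of E. coli-expressed CASP10 activity, 1 h after compound. Single-point duplicates at 25 uM preceded concentration-response testing (top 50 uM) of hits; inhibition expressed as signal loss versus DMSO.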

Sequence of human Caspase 10 (CASP10), CASP10 (gene 843) (Q92851 whole entry, looked up): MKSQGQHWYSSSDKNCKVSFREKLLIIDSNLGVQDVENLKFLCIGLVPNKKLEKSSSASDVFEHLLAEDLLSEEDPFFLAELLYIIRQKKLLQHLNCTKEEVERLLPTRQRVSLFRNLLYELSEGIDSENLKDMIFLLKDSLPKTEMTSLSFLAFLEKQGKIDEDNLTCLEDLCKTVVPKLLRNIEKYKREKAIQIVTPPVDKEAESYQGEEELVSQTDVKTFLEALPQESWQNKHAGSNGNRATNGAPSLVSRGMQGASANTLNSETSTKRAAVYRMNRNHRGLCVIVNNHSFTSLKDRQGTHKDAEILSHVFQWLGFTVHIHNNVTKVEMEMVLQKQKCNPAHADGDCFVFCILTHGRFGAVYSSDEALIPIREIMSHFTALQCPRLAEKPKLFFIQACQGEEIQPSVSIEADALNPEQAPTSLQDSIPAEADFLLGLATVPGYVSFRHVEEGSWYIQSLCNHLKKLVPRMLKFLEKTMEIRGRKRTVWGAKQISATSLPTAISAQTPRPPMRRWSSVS

Compound	outcome	AC50
CN1C(=O)CC[C@H]1c1cccnc1	inactive	
O=C1CCC(C2CCCCC2)CC1	inactive	
O=C(O)CCCCC(=O)O		11.4 µM (active)

What follows are compounds tested against human Aurora Kinase A - serine/threonine-protein Kinase 6 (AurA), AURKA (gene 6790) (UniProt O14965) (assay: NVS_ENZ_hAurA: NovaScreen (NVS) Enzymatic Assay for human Aurora Kinase A - serine/threonine-protein Kinase 6 (AurA) (AID 2283142)).
Method in brief: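 Recombinant human AurA activity read by fluorescence after mobility-shift separation of product from substrate; 1 hour incubation. Chemicals first run in duplicate at 25 uM, then concentration series to 50 uM if over threshold; fitted relative to DMSO.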

Sequence of human Aurora Kinase A - serine/threonine-protein Kinase 6 (AurA), AURKA (gene 6790) (O14965 whole entry, looked up): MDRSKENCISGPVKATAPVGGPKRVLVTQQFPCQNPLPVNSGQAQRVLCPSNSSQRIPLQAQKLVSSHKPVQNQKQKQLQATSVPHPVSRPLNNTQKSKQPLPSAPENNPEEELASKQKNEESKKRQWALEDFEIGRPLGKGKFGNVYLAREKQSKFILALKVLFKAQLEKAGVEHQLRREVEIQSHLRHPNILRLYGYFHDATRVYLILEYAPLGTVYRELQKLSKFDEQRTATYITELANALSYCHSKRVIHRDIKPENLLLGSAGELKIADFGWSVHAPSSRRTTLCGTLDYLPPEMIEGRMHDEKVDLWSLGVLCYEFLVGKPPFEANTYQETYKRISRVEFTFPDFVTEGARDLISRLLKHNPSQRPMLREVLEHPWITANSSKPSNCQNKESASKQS

Compound	outcome	AC50
O=C(O)c1cccc(Oc2ccccc2)c1	inactive	
CN(C)C(=O)NC1(c2ccccc2)CCN(CCC[C@]2(c3ccc(Cl)c(Cl)c3)CCCN(C(=O)c3ccccc3)C2)CC1	inactive	
CCc1c(C(=O)NN2CCCCC2)nn(-c2ccc(Cl)cc2Cl)c1-c1ccc(Br)cc1	inactive	
O=C(c1ccc(OCCN2CCCCC2)cc1)c1c(-c2ccc(O)cc2)sc2cc(O)ccc12	inactive	
CC/C(=C(\c1ccccc1)c1ccc(OCCN(C)C)cc1)c1ccccc1	inactive	
Cc1cc(CCN2CCN(c3nsc4ccccc34)CC2)cc2c1NC(=O)CC2(C)C	inactive	
O=C(O)Cc1cc(I)c(Oc2cc(I)c(O)c(I)c2)c(I)c1		5.11 nM (active)
CC1=C(/C=C/C(C)=C/C=C/C(C)=C/CO)C(C)(C)CCC1	inactive	
Cc1ccc(N)cc1O	inactive	

The compounds below were run against human Epidermal Growth Factor Receptor (EGFR), EGFR (gene 1956) (UniProt P00533) (assay: NVS_ENZ_hEGFR: NovaScreen (NVS) Enzymatic Assay for human Epidermal Growth Factor Receptor (EGFR) (AID 2283151)).
Method in brief: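 Cell-free kinase assay, fluorescence plus electrophoretic mobility shift separating substrate and product, read 1 hour after dosing; loss of signal vs DMSO. Duplicate screen at 25 uM, then concentration-response to 50 uM.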

Compound	outcome
CCCCCCC(CCCCCCCCCCC(=O)OCC(COC(C)=O)OC(C)=O)OC(C)=O (stereo not drawn)	inactive
O=C(O)c1cccc(Oc2ccccc2)c1	inactive
CN(C)C(=O)NC1(c2ccccc2)CCN(CCC[C@]2(c3ccc(Cl)c(Cl)c3)CCCN(C(=O)c3ccccc3)C2)CC1	inactive
CCc1c(C(=O)NN2CCCCC2)nn(-c2ccc(Cl)cc2Cl)c1-c1ccc(Br)cc1	inactive
O=C(O)Cc1cc(I)c(Oc2cc(I)c(O)c(I)c2)c(I)c1	inactive
Nc1ccc2c(c1)C(=O)c1ccccc1C2=O	inactive
Cc1ccc(N)cc1O	inactive

What follows are compounds tested against human Ephrin type-A Receptor 2 (EphA2), EPHA2 (gene 1969) (UniProt P29317) (assay: NVS_ENZ_hEphA2: NovaScreen (NVS) Enzymatic Assay for human Ephrin type-A Receptor 2 (EphA2) (AID 2283155)).
Method in brief: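 Enzyme activity of recombinant EphA2 read by fluorescence after mobility-shift separation, 1 h after dosing. Chemicals first tested at 25 uM (duplicate); those passing threshold run as concentration series, top 50 uM, single replicate, relative to DMSO.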

Sequence of human Ephrin type-A Receptor 2 (EphA2), EPHA2 (gene 1969) (P29317 whole entry, looked up): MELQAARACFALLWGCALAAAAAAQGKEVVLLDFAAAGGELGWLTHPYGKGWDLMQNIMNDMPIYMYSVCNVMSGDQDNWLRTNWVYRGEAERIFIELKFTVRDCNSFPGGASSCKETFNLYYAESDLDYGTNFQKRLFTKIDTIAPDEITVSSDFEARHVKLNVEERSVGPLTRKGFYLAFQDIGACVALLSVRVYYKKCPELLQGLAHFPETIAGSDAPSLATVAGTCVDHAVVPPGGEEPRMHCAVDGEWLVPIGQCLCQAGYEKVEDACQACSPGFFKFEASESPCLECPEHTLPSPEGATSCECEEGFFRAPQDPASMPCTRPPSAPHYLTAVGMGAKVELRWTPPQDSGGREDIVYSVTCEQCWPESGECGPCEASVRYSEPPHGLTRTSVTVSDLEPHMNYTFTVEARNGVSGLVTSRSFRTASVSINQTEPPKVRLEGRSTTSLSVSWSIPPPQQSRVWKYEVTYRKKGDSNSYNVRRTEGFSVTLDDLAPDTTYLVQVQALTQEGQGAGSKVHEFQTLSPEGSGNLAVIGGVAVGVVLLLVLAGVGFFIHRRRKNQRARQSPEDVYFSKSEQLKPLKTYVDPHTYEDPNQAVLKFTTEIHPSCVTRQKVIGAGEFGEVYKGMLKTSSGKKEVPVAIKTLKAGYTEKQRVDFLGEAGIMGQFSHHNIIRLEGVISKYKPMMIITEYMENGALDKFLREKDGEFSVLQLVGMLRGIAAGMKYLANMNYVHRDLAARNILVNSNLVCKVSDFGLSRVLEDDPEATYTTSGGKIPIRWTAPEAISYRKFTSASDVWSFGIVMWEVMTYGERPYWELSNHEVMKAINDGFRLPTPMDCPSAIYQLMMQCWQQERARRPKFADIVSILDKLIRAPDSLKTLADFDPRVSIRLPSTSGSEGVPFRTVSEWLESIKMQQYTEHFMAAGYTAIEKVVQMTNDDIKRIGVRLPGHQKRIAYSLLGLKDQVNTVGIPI

Compound	outcome	AC50
O=C(O)c1cccc(Oc2ccccc2)c1	inactive	
CN(C)C(=O)NC1(c2ccccc2)CCN(CCC[C@]2(c3ccc(Cl)c(Cl)c3)CCCN(C(=O)c3ccccc3)C2)CC1	inactive	
CNS(=O)(=O)c1cc(C(=O)N2CCC(CCN3C4CCC3CC(n3c(C)nc5ccccc53)C4)(c3cccc(F)c3)CC2)c(Cl)cc1F (stereo not drawn)	inactive	
O=C(O)Cc1cc(I)c(Oc2cc(I)c(O)c(I)c2)c(I)c1	inactive	
CC1=C(/C=C/C(C)=C/C=C/C(C)=C/CO)C(C)(C)CCC1	inactive	
Cc1ccc(N)cc1O		18.1 µM (active)

What follows are compounds tested against human Fibroblast Growth Factor Receptor 1 (FGFR1), FGFR1 (gene 2260) (UniProt P11362) (assay: NVS_ENZ_hFGFR1: NovaScreen (NVS) Enzymatic Assay for human Fibroblast Growth Factor Receptor 1 (FGFR1) (AID 2283159);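 on AC50: hits lower the signal so potencies describe inhibitors of the kinase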).
Method in brief: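 Cell-free recombinant kinase with fluorescent substrate, product separated by electrophoretic mobility shift; read 1 hour after dosing, loss of signal relative to DMSO. Initial screen in duplicate at 25 uM, actives followed in concentration series.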

Sequence of human Fibroblast Growth Factor Receptor 1 (FGFR1), FGFR1 (gene 2260) (P11362 whole entry, looked up): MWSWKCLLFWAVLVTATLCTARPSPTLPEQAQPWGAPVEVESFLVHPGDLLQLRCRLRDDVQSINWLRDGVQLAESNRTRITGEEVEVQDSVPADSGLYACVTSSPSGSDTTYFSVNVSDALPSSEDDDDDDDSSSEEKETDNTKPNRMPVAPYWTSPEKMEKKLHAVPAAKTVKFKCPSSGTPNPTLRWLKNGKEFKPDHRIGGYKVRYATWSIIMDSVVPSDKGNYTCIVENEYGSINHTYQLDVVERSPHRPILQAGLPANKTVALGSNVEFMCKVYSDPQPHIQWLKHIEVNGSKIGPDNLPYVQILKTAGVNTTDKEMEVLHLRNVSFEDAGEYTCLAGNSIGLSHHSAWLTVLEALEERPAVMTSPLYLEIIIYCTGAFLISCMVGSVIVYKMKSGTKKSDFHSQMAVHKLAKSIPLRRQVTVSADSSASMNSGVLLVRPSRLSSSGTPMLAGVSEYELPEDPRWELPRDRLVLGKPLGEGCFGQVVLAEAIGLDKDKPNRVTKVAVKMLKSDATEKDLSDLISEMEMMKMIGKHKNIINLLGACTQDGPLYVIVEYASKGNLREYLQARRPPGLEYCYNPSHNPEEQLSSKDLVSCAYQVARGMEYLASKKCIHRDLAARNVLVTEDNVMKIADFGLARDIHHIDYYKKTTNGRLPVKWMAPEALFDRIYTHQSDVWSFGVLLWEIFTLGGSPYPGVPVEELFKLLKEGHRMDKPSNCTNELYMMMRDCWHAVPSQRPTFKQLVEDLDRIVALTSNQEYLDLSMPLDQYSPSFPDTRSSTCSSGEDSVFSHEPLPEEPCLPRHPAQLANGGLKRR

Compound	outcome	AC50
CCc1c(C(=O)NN2CCCCC2)nn(-c2ccc(Cl)cc2Cl)c1-c1ccc(Br)cc1	inactive	
O=C(c1ccc(OCCN2CCCCC2)cc1)c1c(-c2ccc(O)cc2)sc2cc(O)ccc12		36.2 µM (active)
Cc1cc(CCN2CCN(c3nsc4ccccc34)CC2)cc2c1NC(=O)CC2(C)C	inactive	
Clc1cc(Cl)c2c(c1)N=C1CCCCCN1C2	inactive	
O=C(O)Cc1cc(I)c(Oc2cc(I)c(O)c(I)c2)c(I)c1	inactive	
Cc1ccc(N)cc1O	inactive	

What follows are compounds tested against Protein deacetylase HDAC6 (Homo sapiens) (UniProt Q9UBN7) (assay: NVS_ENZ_hHDAC6: NovaScreen (NVS) Enzymatic Assay for human Histone Deacetylase 6 (HDAC6) (AID 2283164)).
Method in brief: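 Concentration-response runs up to 50 uM followed a duplicate 25 uM single-point screen. Deacetylase activity of recombinant human HDAC6 read by fluorescence after 1 h, with mobility-shift separation of substrate and product; DMSO as baseline.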

Compound	outcome
Cn1c(=O)cc(Oc2ccc(F)cc2F)c2cnc(NCC(C)(C)O)nc21	inactive
O=C1c2ccccc2C(=O)N1CCc1noc(-c2ccc(CN3CCCCCC3)s2)n1	inactive
Cc1ccc(N)cc1O	inactive

The compounds below were run against human Mitogen-Activated Protein Kinase 1 (MAPK 1), MAPK1 (gene 5594) (UniProt P28482) (assay: NVS_ENZ_hMAPK1: NovaScreen (NVS) Enzymatic Assay for human Mitogen-Activated Protein Kinase 1 (MAPK 1) (AID 2283175)).
Method in brief: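 Cell-free recombinant human MAPK1 enzymatic assay, fluorescence/electrophoretic mobility shift read at 1 h; loss of signal vs DMSO. Primary screen in duplicate at 25 uM; actives (e.g. ≥30% inhibition) run as concentration-response up to 50 uM.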

Sequence of human Mitogen-Activated Protein Kinase 1 (MAPK 1), MAPK1 (gene 5594) (P28482 whole entry, looked up): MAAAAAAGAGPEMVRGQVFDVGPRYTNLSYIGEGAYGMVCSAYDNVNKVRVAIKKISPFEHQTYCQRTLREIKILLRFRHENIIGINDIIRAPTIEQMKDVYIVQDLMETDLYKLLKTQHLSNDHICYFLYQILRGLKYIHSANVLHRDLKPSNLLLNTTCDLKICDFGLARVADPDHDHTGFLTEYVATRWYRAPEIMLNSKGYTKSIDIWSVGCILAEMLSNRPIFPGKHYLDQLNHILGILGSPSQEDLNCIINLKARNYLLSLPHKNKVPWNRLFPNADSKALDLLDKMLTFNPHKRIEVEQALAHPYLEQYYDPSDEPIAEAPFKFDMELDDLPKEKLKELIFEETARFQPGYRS

Compound	outcome
COc1ccc(OC(F)(F)F)cc1CN[C@H]1CCCN[C@H]1c1ccccc1	inactive
CN(C)C(=O)NC1(c2ccccc2)CCN(CCC[C@]2(c3ccc(Cl)c(Cl)c3)CCCN(C(=O)c3ccccc3)C2)CC1	inactive
CCc1c(C(=O)NN2CCCCC2)nn(-c2ccc(Cl)cc2Cl)c1-c1ccc(Br)cc1	inactive

The compounds below were run against human p21 Activated Kinase 4 (PAK4), PAK4 (gene 10298) (UniProt O96013) (assay: NVS_ENZ_hPAK4: NovaScreen (NVS) Enzymatic Assay for human p21 Activated Kinase 4 (PAK4) (AID 2283189)).
Method in brief: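 Extracted PAK4 enzyme activity read by fluorescence with mobility-shift separation 1 h after chemical addition. Duplicate single-concentration screen at 25 uM, DMSO as negative control.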

Sequence of human p21 Activated Kinase 4 (PAK4), PAK4 (gene 10298) (O96013 whole entry, looked up): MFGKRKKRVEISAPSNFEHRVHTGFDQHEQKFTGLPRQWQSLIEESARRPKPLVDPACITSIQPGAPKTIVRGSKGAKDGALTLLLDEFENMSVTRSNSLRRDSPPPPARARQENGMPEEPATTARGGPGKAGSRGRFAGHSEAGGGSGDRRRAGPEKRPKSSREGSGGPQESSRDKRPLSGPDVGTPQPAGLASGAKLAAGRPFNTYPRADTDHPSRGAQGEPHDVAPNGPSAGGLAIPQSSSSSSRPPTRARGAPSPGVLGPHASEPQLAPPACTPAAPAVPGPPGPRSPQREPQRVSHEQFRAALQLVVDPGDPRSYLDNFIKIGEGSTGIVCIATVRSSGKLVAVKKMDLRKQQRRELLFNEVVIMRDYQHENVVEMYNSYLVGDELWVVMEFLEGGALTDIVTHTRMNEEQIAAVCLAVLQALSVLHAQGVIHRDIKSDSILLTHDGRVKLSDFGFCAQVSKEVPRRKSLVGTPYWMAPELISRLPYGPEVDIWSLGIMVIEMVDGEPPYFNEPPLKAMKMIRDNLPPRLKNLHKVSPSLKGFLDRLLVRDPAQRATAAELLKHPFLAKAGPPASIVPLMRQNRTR

Compound	outcome
CN(C)C(=O)NC1(c2ccccc2)CCN(CCC[C@]2(c3ccc(Cl)c(Cl)c3)CCCN(C(=O)c3ccccc3)C2)CC1	inactive
CCc1c(C(=O)NN2CCCCC2)nn(-c2ccc(Cl)cc2Cl)c1-c1ccc(Br)cc1	inactive
O=C(c1ccc(OCCN2CCCCC2)cc1)c1c(-c2ccc(O)cc2)sc2cc(O)ccc12	inactive
CC/C(=C(\c1ccccc1)c1ccc(OCCN(C)C)cc1)c1ccccc1	inactive
O=C(O)Cc1cc(I)c(Oc2cc(I)c(O)c(I)c2)c(I)c1	inactive
CC1(C)NC(=O)NC1=O	inactive
COc1ccc(-n2nc(C(F)F)cc2-c2ccc(S(C)=O)cc2)cc1 (stereo not drawn)	inactive
CCOC(=O)CCC(=O)OCC	inactive

What follows are compounds tested against human Phosphatase and Tensin Homolog (PTEN), PTEN (gene 5728) (UniProt P60484) (assay: NVS_ENZ_hPTEN: NovaScreen (NVS) Enzymatic Assay for human Phosphatase and Tensin Homolog (PTEN) (AID 2283203)).
Method in brief: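 Loss of fluorescent product signal after mobility-shift separation reports PTEN activity, recombinant human enzyme, 1 h after compound addition. Single 25 uM duplicate screen, then concentration-response on actives; DMSO baseline.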

Sequence of human Phosphatase and Tensin Homolog (PTEN), PTEN (gene 5728) (P60484 whole entry, looked up): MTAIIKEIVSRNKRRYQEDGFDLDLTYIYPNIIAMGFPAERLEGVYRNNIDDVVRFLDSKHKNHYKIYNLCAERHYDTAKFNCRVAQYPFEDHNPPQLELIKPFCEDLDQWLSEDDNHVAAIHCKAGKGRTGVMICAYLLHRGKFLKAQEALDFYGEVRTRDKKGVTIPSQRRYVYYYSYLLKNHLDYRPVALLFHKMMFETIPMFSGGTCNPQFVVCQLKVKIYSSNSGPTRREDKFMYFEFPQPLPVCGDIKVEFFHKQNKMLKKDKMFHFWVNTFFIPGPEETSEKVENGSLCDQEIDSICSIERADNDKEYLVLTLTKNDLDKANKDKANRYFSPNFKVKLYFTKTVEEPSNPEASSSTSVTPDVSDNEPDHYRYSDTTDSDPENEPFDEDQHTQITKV

Compound	outcome
O=C(O)c1cccc(Oc2ccccc2)c1	inactive
NC(=O)N(O)[C@@H]1C=C[C@H](Oc2cccc(Oc3ccc(F)cc3)c2)C1	inactive
CCc1c(C(=O)NN2CCCCC2)nn(-c2ccc(Cl)cc2Cl)c1-c1ccc(Br)cc1	inactive
